# Assay results reported in PubChem BioAssay.
# Calls of active or inactive are those of the source.
# How the values were obtained:
# [1] = compounds binding Alexa647 anti-His antibody – biochemical, small-molecule microarray, 635 nm fluorescence, artefact control for SMM control protein annotation, primary screen (AID 1128); details: higher = more signal;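 note: score merges feature fluorescence with signal-to-noise for each printed compound spot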
# [2] = test system: Human papillomavirus type 1a E7 protein (residues 1-88); test: HPV1a E7 small-molecule binders, primary screen, biochemical, small-molecule microarray, residues 1-88, 635 nm (AID 1129); details: small-molecule microarray binding, fluorescence 635 nm; higher = more signal
# [3] = biological target: Focal adhesion kinase 1 (Homo sapiens) (UniProt Q05397); test: PTK2 protein binding on printed compound slides – biochemical, small-molecule microarray, 635/667 nm fluorescence, BSA, DTT, primary screen (AID 1130); details: 635 nm fluorescence, higher = more signal;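 note: composite of spot emission at 667 nm and signal to noise over triplicate slides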
# Focal adhesion kinase 1 (Homo sapiens), sequence (Q05397 whole entry, looked up): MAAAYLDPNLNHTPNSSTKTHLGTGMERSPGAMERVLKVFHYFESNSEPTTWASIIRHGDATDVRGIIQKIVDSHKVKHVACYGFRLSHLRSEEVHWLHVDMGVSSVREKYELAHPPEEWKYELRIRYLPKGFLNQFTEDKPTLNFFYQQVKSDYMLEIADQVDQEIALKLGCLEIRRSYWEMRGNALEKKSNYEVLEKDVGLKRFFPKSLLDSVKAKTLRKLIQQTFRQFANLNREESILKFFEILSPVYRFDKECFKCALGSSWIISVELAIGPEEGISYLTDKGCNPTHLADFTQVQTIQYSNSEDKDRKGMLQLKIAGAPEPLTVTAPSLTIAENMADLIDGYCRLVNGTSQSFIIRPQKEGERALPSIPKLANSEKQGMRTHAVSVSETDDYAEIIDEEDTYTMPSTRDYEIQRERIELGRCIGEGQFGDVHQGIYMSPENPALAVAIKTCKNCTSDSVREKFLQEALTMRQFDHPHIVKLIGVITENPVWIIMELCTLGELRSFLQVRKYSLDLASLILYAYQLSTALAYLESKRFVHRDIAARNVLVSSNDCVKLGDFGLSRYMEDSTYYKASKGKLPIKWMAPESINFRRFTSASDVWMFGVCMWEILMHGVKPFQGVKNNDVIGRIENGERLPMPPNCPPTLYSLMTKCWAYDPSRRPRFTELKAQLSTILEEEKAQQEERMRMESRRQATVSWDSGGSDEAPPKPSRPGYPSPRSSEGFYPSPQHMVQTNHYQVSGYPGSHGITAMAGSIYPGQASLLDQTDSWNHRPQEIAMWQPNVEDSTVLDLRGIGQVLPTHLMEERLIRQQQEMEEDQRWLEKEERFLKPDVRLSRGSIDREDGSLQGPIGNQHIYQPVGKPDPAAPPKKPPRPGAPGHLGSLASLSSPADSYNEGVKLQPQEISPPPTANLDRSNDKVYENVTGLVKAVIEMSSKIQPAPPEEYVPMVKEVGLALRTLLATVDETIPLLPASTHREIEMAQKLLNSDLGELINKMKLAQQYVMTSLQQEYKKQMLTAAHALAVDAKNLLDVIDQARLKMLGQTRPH
# [4] = test system: Fibrinogen (Alexa647-labelled); test: Alexa647-fibrinogen binding to printed small molecules – biochemical, small-molecule microarray, 635/667 nm fluorescence, artefact control for SMM control-protein annotation, profiling panel (AID 1131); details: fibrinogen-A647 binding fluorescence, higher = more signal;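 note: z-score merges 667 nm fluorescence with per-spot signal-to-noise over triplicate slides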
# [5] = biological target: Follistatin (Homo sapiens) (UniProt P19883); test: FST protein binding to printed compounds – biochemical, small-molecule microarray, 635/667 nm fluorescence, primary screen (AID 1132); details: 635 nm fluorescence, higher = more signal
# Follistatin (Homo sapiens), sequence (P19883 whole entry, looked up): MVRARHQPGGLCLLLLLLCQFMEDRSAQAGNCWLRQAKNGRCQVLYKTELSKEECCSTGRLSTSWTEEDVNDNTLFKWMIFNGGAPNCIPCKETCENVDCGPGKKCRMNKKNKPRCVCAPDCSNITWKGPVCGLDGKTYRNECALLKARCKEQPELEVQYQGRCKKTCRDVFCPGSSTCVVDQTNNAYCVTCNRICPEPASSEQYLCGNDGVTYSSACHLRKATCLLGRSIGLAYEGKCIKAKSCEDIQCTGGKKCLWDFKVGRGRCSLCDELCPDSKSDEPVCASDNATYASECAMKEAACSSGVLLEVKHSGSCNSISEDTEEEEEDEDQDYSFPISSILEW
# [6] = biological target: Fibroblast growth factor 2 (Homo sapiens) (UniProt P09038); test: basic fibroblast growth factor binding to printed compounds – biochemical, small-molecule microarray, 635/667 nm fluorescence, primary screen (AID 1133); details: FGF2, fluorescence 635/667, higher = more signal
# Fibroblast growth factor 2 (Homo sapiens), sequence (P09038 whole entry, looked up): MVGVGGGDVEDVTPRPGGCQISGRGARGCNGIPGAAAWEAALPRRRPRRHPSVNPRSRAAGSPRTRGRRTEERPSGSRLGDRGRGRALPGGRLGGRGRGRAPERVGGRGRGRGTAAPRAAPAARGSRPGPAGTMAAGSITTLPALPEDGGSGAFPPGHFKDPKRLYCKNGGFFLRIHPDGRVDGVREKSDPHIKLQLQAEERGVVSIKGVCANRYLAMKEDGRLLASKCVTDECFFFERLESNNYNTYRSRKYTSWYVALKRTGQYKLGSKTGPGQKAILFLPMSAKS
# [7] = JC-1 mitochondrial potential readout, lung cancer cells – cell-based, A549, JC-1 fluorescence, basal, 24 h, 100 nL, profiling panel (AID 1138); details: higher = more signal;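 note: A549 lung adenocarcinoma cells under basal conditions with no added stimulus; test concentration not given here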
# Lefty1 = Lefty1 protein binding to printed compounds – biochemical, small-molecule microarray, 635/667 nm fluorescence, primary screen (AID 1139); details: fluorescence 635/667, higher = more signal
# [8] = test system: wheat germ agglutinin (Triticum aestivum), Alexa647-labelled; test: Alexa647-WGA lectin binding to printed small molecules – biochemical, small-molecule microarray, 635/667 nm fluorescence, artefact control for SMM control-protein annotation, profiling panel (AID 1140); details: WGA-A647 binding, 635 nm fluorescence, higher = more signal;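 note: score merges 667 nm feature emission with signal to noise over triplicate slides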
# [9] = biological target: Luciferin 4-monooxygenase (Photinus pyralis) (UniProt P08659); test: inhibition of purified Photinus pyralis luciferase – biochemical, luminescence, purified enzyme, 2006 set, primary screen (AID 1141); details: purified firefly luciferase, SteadyGlo luminescence, 30 min; higher = more signal, called active from +8 up or from −8 down;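 note: cell-free assay with purified firefly luciferase at 100 ng per well in PBS; test concentration not given here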
# Luciferin 4-monooxygenase (Photinus pyralis), sequence (P08659 whole entry, looked up): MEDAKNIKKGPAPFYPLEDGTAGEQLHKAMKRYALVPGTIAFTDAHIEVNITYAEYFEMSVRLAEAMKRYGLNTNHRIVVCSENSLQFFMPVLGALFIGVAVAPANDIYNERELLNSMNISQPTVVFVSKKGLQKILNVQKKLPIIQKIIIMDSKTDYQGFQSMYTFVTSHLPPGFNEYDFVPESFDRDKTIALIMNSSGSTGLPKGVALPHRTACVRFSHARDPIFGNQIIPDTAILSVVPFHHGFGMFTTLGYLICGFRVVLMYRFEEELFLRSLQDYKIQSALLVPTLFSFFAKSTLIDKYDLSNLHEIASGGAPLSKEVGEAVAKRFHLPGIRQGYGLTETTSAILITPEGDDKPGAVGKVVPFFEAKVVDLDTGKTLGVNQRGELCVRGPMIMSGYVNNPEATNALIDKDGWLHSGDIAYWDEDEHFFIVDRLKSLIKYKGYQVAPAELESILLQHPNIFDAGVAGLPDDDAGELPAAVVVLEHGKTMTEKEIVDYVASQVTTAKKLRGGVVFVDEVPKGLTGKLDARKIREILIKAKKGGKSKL
Structure (SMILES),composite z-score [1],composite z-score [2],composite z-score [3],composite z-score [4],composite z-score [5],composite z-score [6],z-score [7],composite z-score (Lefty1),composite z-score [8],z-score [9]
Cc1ccc(S(=O)(=O)N2[C@@H](c3ccccc3)C(C(=O)O)=C[C@H]2C(C)(C)C)cc1,1.43,1.18,1.31,0.651,0.804,-0.0977,-1.04,0.576,1.31,1.19 (inactive)
O=C1C2C=CC(C(O)C3CC=CCC3)N(Nc3ccc([N+](=O)[O-])cc3)C2C(=O)N1c1ccccc1 (stereo not given),2.2,1.2,0.876,0.994,1.36,0.0341,-0.861,0.307,0.862,0.83 (inactive)
COc1ccc(CCNC(=O)[C@@]2(C)c3ccccc3C(=O)N(Cc3ccc(OC(F)(F)F)cc3)[C@H]2c2ccc(CO)cc2)cc1,-0.0781,1.21,1.13,0.576,1.3,1.76,0.791,0.268,0.375,-0.629 (inactive)
C=CC[C@]1(C(=O)NCC(O)CO)N=C(c2ccc(OCCCO)cc2)O[C@H]1c1ccccc1CN=[N+]=[N-] (stereo not given in full),2.81,1.22,-0.209,-0.204,0.875,0.785,0.895,-0.0497,0.502,-0.154 (inactive)
O=C1O[C@H](c2ccccc2)[C@H](c2ccccc2)N2[C@H]1[C@@H](C(=O)N1CCCCCCC1)[C@]1(C(=O)Nc3ccc(C#CCCO)cc31)[C@H]2c1ccc(O)cc1,2.12,1.32,4.55,0.967,1.56,1.71,0.889,1.85,1.68,0.628 (inactive)
C=CCOC(=O)[C@H]1[C@@H]2C(=O)O[C@@H](c3ccccc3)[C@@H](c3ccccc3)N2[C@@H](c2ccc(OCCOC(=O)[C@H]3C[C@H]4C(=O)NCC(=O)N4[C@H]3c3cccc(OCCO)c3)cc2)[C@]12C(=O)Nc1ccc(I)cc12,0.844,1.06,0.835,0.494,1.41,1.37,-0.715,1.5,0.288,-0.919 (inactive)
COc1ccc(C(O)C2C=CC3C(=O)N(c4ccccc4)C(=O)C3N2Nc2ccccc2F)c2ccccc12 (stereo not given),1.95,1.23,1.03,0.995,1.33,0.716,-0.646,-0.111,1.29,-1.77 (inactive)
C[C@]1(C(=O)NCC(F)(F)F)c2ccccc2C(=O)N(Cc2cc(C(F)(F)F)cc(C(F)(F)F)c2)[C@H]1c1ccc(CO)cc1,0.0266,0.416,0.0715,0.412,-0.0478,0.292,1.23,-0.541,-0.174,-1.17 (inactive)
COC(=O)[C@@]1(Cc2ccc(OC)cc2)[C@@H]2[C@@H](CC(=O)[C@H]2CC(=O)C(=O)N(C)C)CN1C(=O)c1ccccc1,2.06,1.24,0.462,1,0.594,0.153,0.257,-0.477,1.34,-0.273 (inactive)
OCCCc1cc[n+](Cc2cc3c(cc2Br)OCO3)cc1,-0.874,-1.86,-0.719,-1.64,-0.528,-0.333,-0.0611,-0.903,-0.77,-0.903 (inactive)
COc1ccc([Si](C)(C)[C@@H]2[C@@H](CC(=O)N3CCC[C@H]3CO)O[C@]3(C(=O)N(Cc4cccc(N5C(=O)c6cccc7cccc5c67)c4)c4ccccc43)[C@H]2C)cc1,1.2,1.03,0.948,0.584,1.16,1.43,-0.0137,0.839,1.21,-0.0921 (inactive)
O=C1c2ccccc2[C@](Cc2ccccc2I)(C(=O)NCCN2CCOCC2)[C@H](c2ccc(CO)cc2)N1Cc1ccccc1C(F)(F)F,0.218,1.18,0.334,0.88,0.447,0.0123,2.25,0.246,0.418,-0.0684 (inactive)
COC(=O)[C@@]1(Cc2ccccc2)[C@H]2c3cc(C(=O)N(C)C)n(Cc4ccc(Cl)c(C(F)(F)F)c4)c3C[C@H]2CN1C(=O)c1ccccc1,1.17,1.16,-0.104,0.93,1.22,0.33,0.32,1.33,0.674,1.52 (inactive)
Cc1ccc(S[C@]2(C(=O)NC3CC3)CC(=O)N(C3Cc4ccccc4C3)[C@@H]2c2ccc(CO)cc2I)cc1,0.447,0.275,-0.3,0.484,0.0932,-0.115,1.57,-1.32,-0.409,-1.28 (inactive)
COc1ccc([Si](C)(C)[C@H]2[C@H](CC(=O)N(CCO)Cc3ccccc3)O[C@@]3(C(=O)N(Cc4cccc(N5CCCCC5=O)c4)c4ccccc43)[C@@H]2C)cc1,1.13,0.694,0.18,0.267,0.724,1.23,-0.153,0.931,0.311,-1.55 (inactive)
CCCC=C(CCC)[C@@H](NC(=O)c1ccc(C(=O)OC)cc1)c1ccc(C(=O)OC)cc1,-0.202,0.33,0.723,0.146,0.0388,-1.47,-0.699,-0.799,0.315,1.3 (inactive)

Structure (SMILES),composite z-score [1],composite z-score [2],composite z-score [3],composite z-score [4],composite z-score [5],composite z-score [6],z-score [7],composite z-score (Lefty1),composite z-score [8],z-score [9]
CCCCCCCCCCC(O)C1C=CC2C(=O)N(C)C(=O)C2N1Nc1ccccc1 (stereo not given),-0.901,-0.339,0.365,-0.624,-1.68,-1.84,0.172,-1.75,-0.848,-0.319 (inactive)
C=CCNC(=O)[C@@H]1[C@H]2C(=O)O[C@H](c3ccccc3)[C@H](c3ccccc3)N2[C@H](c2ccc(OCCO)cc2)[C@@]12C(=O)N(C(=O)OCCOC)c1ccccc12,1.25,1.19,0.986,0.61,1.29,1.26,1.11,0.581,0.539,0.36 (inactive)
CCCCN1CC=CC23O[C@@H]4/C=C\CCCOC(=O)C4[C@H]2C(=O)N(CCCCCCO)[C@@H]3C1=O (stereo not given in full),0.193,-0.0399,0.0326,-1.21,-1.02,-0.621,1.56,-0.331,-0.13,-0.0067 (inactive)
C=CCN1C(=O)[C@]2(O[C@H](CCO)[C@@H]([Si](C)(C)c3ccc(OC)cc3)[C@@H]2C)c2cc(N3C(=O)c4ccccc4Oc4ccccc43)ccc21,0.309,1.14,0.215,0.694,0.157,0.0857,-1.36,0.591,0.51,0.368 (inactive)
COc1ccc(C(=O)Nc2ccc(CN3C(=O)[C@]4(O[C@H](CC(=O)N(CCO)Cc5ccccc5)[C@@H]([Si](C)(C)c5ccc(OC)cc5)[C@@H]4C)c4ccccc43)cc2)cc1,0.122,1.14,0.677,0.375,1.25,1.31,-0.474,1.32,0.162,0.505 (inactive)
COCCCNC(=O)[C@@]1(Cc2ccccc2I)c2ccccc2C(=O)N(C2CCCCC2)[C@H]1c1ccc(CO)cc1,0.912,1.02,0.312,0.544,0.926,1.29,0.438,0.812,0.772,0.948 (inactive)
COc1ccc([Si](C)(C)[C@H]2[C@H](CCO)O[C@@]3(C(=O)N(Cc4ccccc4)c4ccc(NC(=O)[C@H](C)O)cc43)[C@@H]2C)cc1,0.779,1.16,0.361,0.967,0.578,-0.145,-0.924,0.575,0.75,-0.355 (inactive)
O=C1C2C=CC(C(O)c3ccccn3)N(Nc3ccc([N+](=O)[O-])cc3)C2C(=O)N1c1ccccc1 (stereo not given),0.344,1.16,0.427,1.02,0.336,0.292,-0.378,-0.43,1.05,0.654 (inactive)
C=CCOC(=O)[C@H]1[C@@H]2C(=O)O[C@@H](c3ccccc3)[C@@H](c3ccccc3)N2[C@@H](c2ccc(OCCOC(=O)[C@H]3C[C@H]4C(=O)NCC(=O)N4[C@H]3c3ccc(O)cc3)cc2)[C@]12C(=O)Nc1ccccc12,1.46,1.22,0.402,0.961,1.44,1.46,-1.62,1.26,0.543,0.207 (inactive)
COC(=O)[C@@]1(Cc2ccc(F)cc2)[C@H]2c3cc(C(=O)N(C)C)n(Cc4cccc5ccccc45)c3C[C@H]2CN1C(=O)c1ccccc1,0.497,1.11,0.705,0.338,0.137,-0.617,0.319,-0.446,0.115,4.74 (inactive)
COCCOC(=O)N1C(=O)[C@@]2(c3cc(C#CCC(C(=O)OC)C(=O)OC)ccc31)[C@H](C(N)=O)[C@H]1C(=O)O[C@H](c3ccccc3)[C@H](c3ccccc3)N1[C@@H]2c1ccccc1OCCO,0.737,1.09,0.225,0.927,1.32,1.57,-0.116,1.26,0.556,-0.617 (inactive)
COC(=O)[C@H](Cc1ccccc1)N1CC(C)(OC)O[C@@H](Cc2ccccc2)[C@H]1/C=C/C1CC1 (stereo not given in full),0.575,0.145,0.0639,0.47,0.0103,0.0959,0.385,-0.14,0.808,-0.138 (inactive)
CN(C)CCCCNC(=O)[C@H]1C[C@H]2C(=O)N[C@@H](CCCCN(C)C)C(=O)N2[C@H]1c1ccc(O)cc1,1.01,-0.102,0.129,-0.803,1.19,0.988,-0.0458,0.754,0.0466,0.47 (inactive)
C=C(CCCC)/C(=C/C[C@@H](OC(C)=O)c1ccc(OCCO)cc1)c1cc(C(=O)OC)ccc1OC,-0.435,0.858,0.304,-0.156,0.335,-0.0009,1.85,0.548,0.94,-1.07 (inactive)
CC[C@@H](O[Si](C#C[Si](C(C)C)(C(C)C)C(C)C)(C(C)C)C(C)C)c1cn([C@H](C)c2ccccc2)nn1,0.176,0.57,0.0506,-0.0116,0.548,0.335,-0.213,0.573,0.094,-0.268 (inactive)
CN1C(=O)C2C=CC(C(O)c3ccc([N+](=O)[O-])cc3)N(Nc3ccccc3)C2C1=O (stereo not given),0.358,1.23,0.36,0.999,1.26,0.531,-0.387,0.0022,1.04,-0.53 (inactive)
